High-throughput results from PubChem BioAssay.
IL-1B inflam inh: inflammasome signaling inhibition, IL-1 beta readout; AID 743279; THP-1 LPS/ATP IL-1B secretion, AlphaLISA, 16 h; active compounds read low; activity change, % at 57.5 µM; actives 4.7% (n = 360,000); in the data active means activity change below about -50%; inconclusive means mostly about -30% to -49%; further: on the % scale 0 is the no-effect control and ±100 the full control effect
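THP-1 cells pretreated 1 hr with compounds (up to 57.5 uM final), then stimulated with LPS (250 ng/mL final) plus ATP (1.25 mM final); secreted IL-1B measured by AlphaLISA after 16 hr, decreased signal indicating inhibition.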
Chronic BCR inh: blocks chronic active B-cell receptor signaling | ABC-DLBCL IkBa-CBG/CBR reporter, luminescence ratio, 4 h | actives 0.05% (n = 340,000) | Potency, µM (titrated, usually from 46.1 µM), inactives show top-dose activity change, negative = inhibition, most hits filed as inhibitors; active means well fitted inhibition curve with a large enough effect in the signal ratio, with a control signal flat, not every such curve was filed as active; inconclusive means small, poorly fitted or top-dose-only effect, or effect the other way, or a change in a side signal; the % refers to the signal ratio;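 further: potency means the concentration at half of the fitted maximal effect; plate controls were basal doxycycline-induced cells for no effect and cells given 10 µM MG132 for full effect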
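Doxycycline induced both beetle luciferases in TMD8 lymphoma cells; IKK-driven degradation limits the IkappaBalpha-fused green signal, while red luminescence normalises for cell number and nonspecific effects. Compounds tested up to 46 uM, 4 hrs.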
TDP1 cell CPT: growth inhibition of DT40 Tdp1-/-;hTDP1 cells with camptothecin (screen for TDP1 inhibitors) | chicken DT40 Tdp1-/-;hTDP1 cells + 20 nM CPT, ATP luminescence, 48 h | Potency, µM (doses to about 46.2 µM), without a hit: at the top dose activity change, negative = growth inhibition, usual class: inhibitors | actives 12% (n = 420,000) | AID 686979; further: potency means the concentration at half of the fitted maximal effect; on the % scale 0 is the no-effect control and ±100 the full control effect; nearly all actives have a fitted effect of over 55% in size
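Chicken DT40 Tdp1-/- cells complemented with human TDP1, 400 cells/well, exposed to compounds plus 20 nM camptothecin for at least 48 h at 37 C; viability read as ATP content by CellTiter-Glo luminescence.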
TDP1 cell noCPT: qHTS for Inhibitors of human tyrosyl-DNA phosphodiesterase 1 (TDP1): qHTS in cells in absence of CPT | DT40 Tdp1-/- hTDP1 cells, no CPT, ATP luminescence, 48 h | Potency, µM (doses to about 46.2 µM), without a hit: at the top dose activity change, negative = growth inhibition, most hits filed as inhibitors | actives 15% (n = 420,000); further: potency means the concentration at half of the fitted maximal effect; on the % scale 0 is the no-effect control and ±100 the full control effect; nearly all actives have a fitted effect of over 55% in size
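Cells were dispensed at 400 per well, compounds added by pin tool, plates incubated ≥48 hr at 37 °C, then CellTiter-Glo added for 30 min at room temperature before luminescence reading. Line: DT40 Tdp1-/- complemented with hTDP1; camptothecin omitted.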
SW480 rerep: induces DNA re-replication in SW480 colon adenocarcinoma cells | Potency, µM (highest dose often 46.1 µM), for inactives: top-dose re-replication activation, hits mostly activators | SW480 DNA re-replication, Hoechst DNA content imaging, 48 h | actives 1.8% (n = 340,000); further: potency means the concentration at half of the fitted maximal effect; % of control where 0% means no effect; nearly all actives have a fitted effect of over 55% in size
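Readout is total intensity of Hoechst-stained nuclei, excited at 405 nm and collected at 500-530 nm. Compound treatment lasted 48 hr at 37 C in 5% CO2 before staining.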
MCF10A rereplic: inducers of DNA re-replication in MCF 10A breast cells. MCF 10A DNA re-replication, Hoechst nuclear intensity, 48 h. Potency, µM (series often up to 46.1 µM), for inactives: at the highest dose activity, positive = re-replication, usual class: activators. actives 2.9% (n = 350,000); further: potency means the concentration at half of the fitted maximal effect; % of control where 0% means no effect; nearly all actives have a fitted effect of over 50% in size
Active calls of the source: *; ? = inconclusive; . = no result shown; ! = not active in a repeat; [ ] = another dose, or the depositor's remark. A selection: hits, their analogues and other compounds. The true share with any hit is near 19%. Unless noted, the call rests on the fitted dose curve; in most records, active means well fitted curve in the direction sought with a large enough effect; inconclusive means small, poorly fitted or top-dose-only effect, or another doubt; inactive means no such curve, though single readings can be large; an effect the other way counts as inactive or inconclusive.

SMILES	IL-1B inflam inh	Chronic BCR inh	TDP1 cell CPT	TDP1 cell noCPT	SW480 rerep	MCF10A rereplic
COC(=O)C1=C(c2ccc(-c3ccccc3)c(F)c2)C[C@@H]2CC[C@H]1N2C(=O)N1CCc2cc(OC)c(OC)cc2C1	?	-0.9%	?	?	42.2%[9.22 µM]	-38.9%
CCOc1cc2c(cc1OCC)-n1cccc1C(c1c(O)cccc1OC)NC2 (configuration not stated)	-67.7*	-0.2%	13µM*	10.3µM*	?	?
C/C=C1/CN2CC[C@]34C(=C(C=O)[C@@H]1C[C@H]23)Nc1c(O)cccc14	.	.	-8.0%[9.04 µM]	-14.4%[9.04 µM]	.	.
COC(=O)c1ccccc1C(=O)OC	.	.	0.5%	-5.4%	.	.
C[C@]12CCC3[C@@H](CCC4=CC(=O)CC[C@@]43C=O)C1CCC2=O (some centres not stated)	6.7	?	15.1%	0.7%	14.7%	2.4%
CC(=O)N1CCc2cc(S(=O)(=O)N3CCN(c4ccc(C)cc4)C(C)C3)ccc21 (configuration not stated)	.	.	23.1µM*	20.6µM*	.	.
c1ccc2c(c1)CSc1ccccc1N2	-65.4*	.	-13.4%	?	-91.6%	-1.9%
CC(C)c1nn2c(=O)cc(COC(=O)Cc3ccccc3)nc2s1	.	.	-7.7%	-5.1%	.	.
O=c1[nH]c(O)c(/C=C2/C=CC(c3cc(Cl)ccc3Cl)=N2)c(=O)[nH]1	20.2	1.7%	5.8µM*	6.51µM*	5.3%	93.6%
CC(C)CCC(=O)OC1CCC2C3CCC4=CC(=O)CC[C@]4(C)C3CC[C@]12C (some centres not stated)	.	.	.	.	1.4%	?
CN(C)CCN(CC1CCCN(Cc2ccccc2F)C1)C(=O)Cc1c(F)cccc1F (configuration not stated)	?	-0.5%	-14.6%	-19.7%	-28.3%	-3.9%
O=C1CC(c2ccccc2Br)c2c(c3ccccc3oc2=O)O1 (configuration not stated)	.	0.9%	13.8%	-3.2%	.	.
CCOP(=O)(OCC)C(NC(=O)Nc1ccc(Cl)c(Cl)c1)c1ccccc1 (configuration not stated)	-3.2	?	?	16.4µM*	-2.8%	15.2%
CCOc1ccc(CN2CCCC(C(=O)c3ccccc3OC)C2)cc1 (configuration not stated)	-58.2*	?	?	?	4.0%	?
CC(C)OC(=O)c1c(N)n(Cc2ccco2)c2nc3ccccc3nc12	-18.9	0.2%	?	?	15.1%	-3.7%
CC(C)(C)n1c(O)c(C=Nc2ccc3c(c2)CCC3)c(=O)[nH]c1=O	2.1	5.2%	?	?	0.6%[9.22 µM]	8.4%[9.22 µM]
CCC(C)(C)n1nnnc1C(c1cccs1)N1CC=C(c2ccc(F)cc2)CC1 (configuration not stated)	-66.8*	9.0%	23.1µM*	?	10.6%	?
COC(=O)C1=C(c2ccc(-c3ccccc3)c(F)c2)C[C@@H]2CC[C@H]1N2C(=O)N1CCC(O)CC1	?	0.0%	14.6µM*	9.2µM*	-6.8%	17.7%
CCCCCCn1c(O)c(C=Nc2ccccc2N2CCOCC2)c(=O)[nH]c1=S	0.0	?	?	14.6µM*	-7.2%	-4.0%
CCOC(=O)CCCc1cc[c]([Sb](=[O])([OH])[OH])cc1	.	.	-5.9%	-8.0%	.	.
COc1ccc(C(=O)C2CCCN(Cc3ccc(F)cc3F)C2)cc1F (configuration not stated)	10.1	-4.1%	?	?	-1.6%	2.1%
CC1(C)c2[nH]c3ccccc3c2C[C@@H]2C(=O)N(Cc3ccccc3F)C(=O)N21	.	.	.	.	-3.2%	?
Cc1nn2c(=O)cc(COC(=O)c3ccccc3NC(=O)c3cccs3)nc2s1	.	.	9.2µM*	10.3µM*	.	.
COc1ccc([C@@H](O)[C@@H](N)c2ccccc2)cc1	22.9	.	15.4%	-14.7%	-6.0%	16.4%
O=C(OCc1cc(=O)n2nc(C3CC3)sc2n1)c1ccc(NC(=O)c2ccccc2Cl)cc1	.	.	?	7.31µM*	.	.
SMILES	IL-1B inflam inh	Chronic BCR inh	TDP1 cell CPT	TDP1 cell noCPT	SW480 rerep	MCF10A rereplic
Fc1ccc(C2=CCN(C(c3cccs3)c3nnnn3CCc3ccccc3)CC2)cc1 (configuration not stated)	-60.6*	?	?	?	1.6%	4.6%
Cc1ccc(C(C)C)cc1OCC(=O)Nc1nnc(C2CC2)s1	-4.9	2.1%	-4.9%	?	1.6%	23.0%
C[C@]12CC[C@H]3[C@@H](CCC4=CC(=O)CC[C@@H]43)[C@@H]1CC[C@@H]2OC(=O)CCc1ccccc1	.	.	12.9%	-16.6%	.	.
C=CCNC(=O)c1c(N)n(CCN2CCOCC2)c2nc3ccccc3nc12	?	?	-9.4%	-22.5%	7.6%	5.8µM*
CC(C)N1CCN(Cc2cccc([N+](=O)[O-])c2)CC1	16.4	14.5%	22.0%	-10.0%	1.84µM*	0.8%
CC[C@H](CO)Nc1nc(NCc2ccccc2)c2ncn(C(C)C)c2n1	.	.	24.7µM*	22µM*!	.	.
O=C(c1ccc(N2CC3CC(C2)c2cccc(=O)n2C3)c([N+](=O)[O-])c1)N1CCCCC1 (configuration not stated)	0.0	-8.5%	3.5%	-0.6%	-24.8%	?
CSc1ccccc1C(=O)C1CCCN(Cc2ccncc2)C1 (configuration not stated)	22.2	1.2%	-21.2%	-14.2%	-6.4%	14.5%
CC(C)(C#N)O[C@H]1OC(CO)C(O)C(O)C1O (some centres not stated)	.	.	-1.3%	1.4%	.	.
COC(=O)C1=C(c2ccccc2)C[C@@H]2CC[C@H]1N2C(=O)N1CCOCC1	22.0	.	?	?	27.1%	8.4%
CC(=O)N1CCCc2cc(S(=O)(=O)N3CCCC(C(=O)N4CCN(c5ccccc5F)CC4)C3)ccc21 (configuration not stated)	.	.	3.66µM*	5.8µM*	.	.
O=c1c2cc(Cl)cc(Cl)c2nc(CN2CCOCC2)n1-c1ccccc1F	0.0	.	?	-20.3%	?	10.1%
O=C(c1ccc(F)cc1)N1CCC(c2nc(-c3ccc(S(=O)(=O)N4CCCC4)cc3)no2)CC1	.	.	20.6µM*	11.6µM*	.	.
CCCCOP(=O)(OCCCC)C1(C)CC(=O)CC(C)(C)C1 (configuration not stated)	-11.2	.	?	-24.6%	0.8%	-0.8%
Cc1ccc(C)c(N2CCN(C(=O)C3CCCN(S(=O)(=O)c4cccc5nsnc45)C3)CC2)c1 (configuration not stated)	.	.	5.8µM*	7.31µM*	.	.
O=C(Oc1ccccc1)N1CCC2(CCN(Cc3ccncc3)CC2)CC1	.	.	0.0%	?	.	.
